Test results taken from PubChem BioAssay (NCI).
About 83,000 compounds went through this panel and 20% of them were active in at least one assay; those are over-represented in the sample as a whole.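 Growth was measured after 48 h exposure to one concentration of compound in 96-well plates. Values under 10 count as active.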 Values without a mark were called inactive. Calls of active or inactive are those of the source.

Each compound was assayed on MCF7 breast (assay: NCI-60 one-dose screen, 48 h (100 = growth as untreated, 0 = no growth, -100 = all killed)). Conditions: 10 µM unless noted.

Question: How did the growth turn out when `COCCOc1cc2ncnc(N3CCN(c4ncc(S(=O)(=O)N5CCCCC5)cn4)CC3)c2cc1OCCOC` was run?
Answer: 78.7%

Question: How did the growth turn out when `COC(=O)[C@]1(C)CCC[C@]2(C)[C@H]3C[C@H]4C(C(C)C)=C[C@]3(CC[C@H]21)[C@@H]1C(=O)CC[C@H](OCCC#N)[C@@H]14` was run?
Answer: 59.5%

Question: Which growth does the source give for `O=C(O)CCN1C(=O)/C(=C/C(Cl)=C/c2ccccc2)SC1=S` here?
Answer: 15.7%

Question: With `O=C(/C=C/c1cccc(Cl)c1)c1ccc(Nc2nc(Nc3ccc(F)cc3)nc(Nc3ccc(Cl)cc3)n2)cc1` as the compound, how does the growth read?
Answer: 230%

Question: Which growth does the source give for `CC(C)(Sc1cc(C(C)(C)C)c(O)c(C(C)(C)C)c1)Sc1cc(C(C)(C)C)c(OC(=O)CCCC(=O)O)c(C(C)(C)C)c1` here?
Answer: 36.2%

Question: With `Fc1cc2c(cc1Cl)N(c1ncnc3ccc(-c4ccc5n[nH]nc5c4)cc13)CC2` as the compound, how does the growth read?
Answer: 80.3%

Question: Which growth does the source give for `CCSC(SCC)c1ccc(Cl)cc1` here?
Answer: 104%

Question: Which growth does the source give for `O=C(Nc1nc2ccc(C(=O)N3CCN(/C=C/c4ccccc4)CC3)cc2s1)c1ccc(NCCc2ccccc2)c([N+](=O)[O-])c1` here?
Answer: 16%

Question: For `O=S(=O)(Nc1cc(F)cc(Cl)c1)c1ccc(-c2cnc(C3CC3)o2)cc1`, which growth is on record?
Answer: 13.7%

Question: `COC(=O)c1c(C)nc(C)c2c1C(=O)C(Br)=C(NCc1ccccc1)C2=O` was tested. Which growth did it give?
Answer: -30.2% (active)

Question: With `COc1cc2c(c(OC)c1OC)CCC(c1cccc(C(=O)Nc3ccc(C#N)cc3)c1)O2` (stereo not given) as the compound, how does the growth read?
Answer: 32.5%

Question: For `O=C1c2ccccc2-c2c1c1c(=O)[nH]c3ccccc3c1n2Cc1ccccc1`, which growth is on record?
Answer: 56.5%

Question: How did the growth turn out when `O=C1c2c(c3c4ccccc4[nH]c3c3ccc4ccccc4c23)C(=O)N1CCN1CCNCC1` was run?
Answer: 23%

Question: For `CC(C)=CCCC(C)c1ccc(C)c2c1OCN(CCCCCO)C2` (stereo not given), which growth is on record?
Answer: 88.7%

Question: With `COc1ccc(/C=N/NC(=O)c2ccc(-n3cc(-c4ccccc4)nn3)cc2)cc1OC` as the compound, how does the growth read?
Answer: 75.3%

Question: Which growth does the source give for `CCN(CC)S(=O)(=O)c1ccc(S(=O)(=O)N2CCC[C@@H](C(=O)N3CCN(c4nc(C(C)C)no4)CC3)C2)cc1` here?
Answer: 50.7%

Question: `Cc1cc(N2CCN(CC(=O)Nc3ccc4c(ccn4C)c3)CC2)nc(N2CCCCCC2)n1` was tested. Which growth did it give?
Answer: 77.9%

Question: With `COc1ccc(Nc2ncc(Br)c(NCCCNC(=O)c3cccs3)n2)cc1` as the compound, how does the growth read?
Answer: 42.9%

Question: `NC(=O)C(=O)c1ccccc1NC=O` was tested. Which growth did it give?
Answer: 99.5%

Question: `N#Cc1ccc2c(c1)C(=O)c1c-2n(CCCN)c(=O)c2cc([N+](=O)[O-])ccc12` was tested. Which growth did it give?
Answer: -74.8% (active)

Question: For `c1ccc(Cn2cc3c(c2)-c2oncc2CC3)cc1`, which growth is on record?
Answer: 18.8%

Question: With `O=C(CSC(=S)n1cnnc1)NC(=O)c1ccccc1` as the compound, how does the growth read?
Answer: 99.3%

Question: Which growth does the source give for `O=C1/C(=C\c2ccc3nccnc3c2)SC(=S)N1CCc1ccc(O)cc1` here?
Answer: 41.9%

Question: Which growth does the source give for `COc1c(B(O)O)cccc1-c1nc2c(F)cc3[nH]ncc3c2c2c1CCCC2` here?
Answer: -3.83% (active)

Question: `COc1c(B(O)O)cccc1-c1cc(C)c2c(ccc3[nH]ncc32)n1` was tested. Which growth did it give?
Answer: 71.8%

Question: `CSc1nnc(-c2cc3c([nH]c4ccccc43)c(-c3cccc(O)c3)n2)n1-c1ccccc1` was tested. Which growth did it give?
Answer: 13.2%

Question: With `C=C1C(=O)O[C@H]2[C@H]1CC/C(Cn1cc(-c3ccccc3)nn1)=C\CC[C@@]1(C)O[C@@H]21` as the compound, how does the growth read?
Answer: -60.1% (active)

Question: With `C=C(CBr)[C@@H]1CC[C@]2(C(=O)O)CC[C@]3(C)[C@H](CC[C@@H]4[C@@]5(C)CCC(=O)C(C)(C)[C@@H]5CC[C@]43C)[C@@H]12` as the compound, how does the growth read?
Answer: 78.2%

Question: With `CCNCCNc1cc(C2CCCCC2)c(C#N)c2nc3ccccc3n12` as the compound, how does the growth read?
Answer: 14.7%

Question: Which growth does the source give for `COc1cc2c(c(OC)c1OC)CCC(c1cccc(C(=O)Nc3cccc(Cl)c3)c1)O2` (stereo not given) here?
Answer: 73%

Question: `CCCCCCCC[C@@H]1N[C@@H](C(=O)OC)Cc2c1[nH]c1ccccc21` was tested. Which growth did it give?
Answer: 92%

Question: Which growth does the source give for `CC(=O)Oc1ccc(/C(=C(\C)c2ccc(Cl)cc2)c2ccc(OCCN3CCCCC3)cc2)cc1` here?
Answer: 3.38% (active)

Question: For `COc1ccc2cc1Oc1ccc(cc1)C[C@H]1c3c(cc4c(c3Oc3cc5c(cc3OC)CCN(C)[C@@H]5C2)OCO4)CCN1C`, which growth is on record?
Answer: 34.6%

Question: With `CC(=O)c1c(C)nc2ccccc2c1/C=C/c1ccc(F)cc1` as the compound, how does the growth read?
Answer: 77.3%

Question: `CN(/C(N)=N/N=C/c1c2ccccc2cc2ccccc12)C1CCCCC1` was tested. Which growth did it give?
Answer: 32.8%

Question: Which growth does the source give for `CCOC(=O)n1ccn(C)c1=S` here?
Answer: 102%

Question: `Cc1cn(-c2cc(NC(=O)c3cncc(C#Cc4cnc(N)c5ncccc45)c3)cc(C(F)(F)F)c2)cn1` was tested. Which growth did it give?
Answer: 73.9%

Question: With `O=C(Cn1cc(CSc2nc3ccccc3o2)nn1)Nc1ccc(F)cc1F` as the compound, how does the growth read?
Answer: 92.5%

Question: Which growth does the source give for `Cc1c2cnccc2c(C)c2c1c1cc(C#N)ccc1n2C` here?
Answer: -12.2% (active)

Question: Which growth does the source give for `CNC(=O)c1ccccc1Oc1nc(Nc2cc(OC)c(OC)c(OC)c2)ncc1Br` here?
Answer: 44.5%
